Measurements reported in PubChem BioAssay.
Records with an inconclusive call do not appear. For some of these results: Potency and affinity values are given separately. Activity calls are given as the source filed them. Unless noted, the rule behind the calls is not given here.

What was measured:
[1] = blockers of polyQ-driven CASP3 activation – cell-based (AID 1583); settings: polyglutamine-induced caspase-3 activation, cell assay; stronger effect = higher value;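 tested at 10 µM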
[2] = yeast 75Q aggregation reduction – 75Q-TubU reporter (AID 1593); settings: Yeast 75Q polyglutamine aggregation reporter
[3] = restoration of touch response, mutant HTT neurons – whole organism, C. elegans mechanosensory neurons, N-terminal huntingtin (AID 1599); settings: C. elegans polyQ-huntingtin mechanosensory neurons, stronger effect = higher value
[4] = blockers of cytochrome c efflux from mitochondria – biochemical, purified mitochondria (AID 1603); settings: stronger effect = lower value;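 note: mouse liver mitochondria challenged with calcium chloride; signal normalized to the plate average as 100%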
[5] = polyglutamine aggregate formation blockers (AID 1604); settings: polyglutamine-induced protein aggregation inhibition assay; stronger effect = higher value; tested at 2.5 µM
[6] = glutamate transport activators, MN-1 cells, MN-1 cell line (AID 1612); settings: MN-1 motor neuron cells, stronger effect = higher value;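 note: tested at 1 µM final; 0% = mean of DMSO vehicle wells on each plate; positive means more glutamate uptake than control and negative means less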
[7] = 75Q-TubH aggregate inhibition, S. cerevisiae, yeast (AID 1616); settings: S. cerevisiae 75Q-TubH polyglutamine aggregation suppression; stronger effect = higher value
[8] = compounds altering circadian rhythm period length – cell-based, LOPAC library, luminescence reporter (AID 2774); settings: circadian reporter cells, at 7 µM, actives lie on both sides;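 note: values are relative to mean of DMSO wells on each plate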
[9] = compounds altering viability of human ES cells (AID 493140); settings: human embryonic stem cell survival screen; stronger effect = higher value;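 note: cells exposed to compounds for four days before counting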
[10] = antimalarial activity against Dd2 strain (AID 2302;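 active = growth inhibition above 50% at the single 2 µM test dose, taken to imply half-maximal potency below 2 µM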;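 note: 0% = DMSO untreated growth and 100% = chloroquine plus artemisinin killed control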); settings: P. falciparum Dd2 in RBCs, LDH growth readout, 72 h; at 2 µM; stronger effect = higher value
[11] = human hepatoma cell viability loss – ATP luminescence, cytotoxicity control for P. falciparum antimalarial project, primary screen (AID 2303;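 active = inhibition above 50%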;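 note: 0% = DMSO wells and 100% = digitonin-killed cells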); settings: HepG2 viability, 24-48 h, at 10 µM, stronger effect = higher value
[12] = target: L-lactate dehydrogenase (Plasmodium falciparum (isolate CDC / Honduras)) (UniProt Q27743); experiment: PfLDH activity inhibition – cell lysate, 3D7 strain, counter-screen for P. falciparum growth inhibition project (AID 2304);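 note: 0% = vehicle and 100% = reference inhibitor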; settings: P. falciparum 3D7 crude extract, LDH APAD/NBT absorbance; at 2 µM; stronger effect = higher value
[13] = inhibition of 3D7 malaria parasite growth – strain 3D7 (AID 2306);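 note: 0% = DMSO wells and 100% = chloroquine plus artemisinin control wells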; settings: P. falciparum 3D7 erythrocytic growth, LDH absorbance, 72 h; at 2 µM; stronger effect = higher value
[14] = target: ATP-dependent translocase ABCB1 (Homo sapiens) (UniProt P08183); experiment: P-glycoprotein substrate transport blockade – cell-based (AID 377; in the data active = fluorescence slope change above about 50%); settings: MDR1-expressing cells, fluorescent substrate accumulation slope; stronger effect = higher value; concentration not given here
[15] = GFP-Q80 aggregate reduction, neuronal-like cells, cell-based, NGF-treated PC12, GFPQ80 (AID 1614); settings: PC12 NGF-treated GFP-polyQ80 inclusion reduction;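 note: lower means fewer inclusions and 0 means no inclusions at all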

Sequence of ATP-dependent translocase ABCB1 (Homo sapiens) (P08183 whole entry, looked up): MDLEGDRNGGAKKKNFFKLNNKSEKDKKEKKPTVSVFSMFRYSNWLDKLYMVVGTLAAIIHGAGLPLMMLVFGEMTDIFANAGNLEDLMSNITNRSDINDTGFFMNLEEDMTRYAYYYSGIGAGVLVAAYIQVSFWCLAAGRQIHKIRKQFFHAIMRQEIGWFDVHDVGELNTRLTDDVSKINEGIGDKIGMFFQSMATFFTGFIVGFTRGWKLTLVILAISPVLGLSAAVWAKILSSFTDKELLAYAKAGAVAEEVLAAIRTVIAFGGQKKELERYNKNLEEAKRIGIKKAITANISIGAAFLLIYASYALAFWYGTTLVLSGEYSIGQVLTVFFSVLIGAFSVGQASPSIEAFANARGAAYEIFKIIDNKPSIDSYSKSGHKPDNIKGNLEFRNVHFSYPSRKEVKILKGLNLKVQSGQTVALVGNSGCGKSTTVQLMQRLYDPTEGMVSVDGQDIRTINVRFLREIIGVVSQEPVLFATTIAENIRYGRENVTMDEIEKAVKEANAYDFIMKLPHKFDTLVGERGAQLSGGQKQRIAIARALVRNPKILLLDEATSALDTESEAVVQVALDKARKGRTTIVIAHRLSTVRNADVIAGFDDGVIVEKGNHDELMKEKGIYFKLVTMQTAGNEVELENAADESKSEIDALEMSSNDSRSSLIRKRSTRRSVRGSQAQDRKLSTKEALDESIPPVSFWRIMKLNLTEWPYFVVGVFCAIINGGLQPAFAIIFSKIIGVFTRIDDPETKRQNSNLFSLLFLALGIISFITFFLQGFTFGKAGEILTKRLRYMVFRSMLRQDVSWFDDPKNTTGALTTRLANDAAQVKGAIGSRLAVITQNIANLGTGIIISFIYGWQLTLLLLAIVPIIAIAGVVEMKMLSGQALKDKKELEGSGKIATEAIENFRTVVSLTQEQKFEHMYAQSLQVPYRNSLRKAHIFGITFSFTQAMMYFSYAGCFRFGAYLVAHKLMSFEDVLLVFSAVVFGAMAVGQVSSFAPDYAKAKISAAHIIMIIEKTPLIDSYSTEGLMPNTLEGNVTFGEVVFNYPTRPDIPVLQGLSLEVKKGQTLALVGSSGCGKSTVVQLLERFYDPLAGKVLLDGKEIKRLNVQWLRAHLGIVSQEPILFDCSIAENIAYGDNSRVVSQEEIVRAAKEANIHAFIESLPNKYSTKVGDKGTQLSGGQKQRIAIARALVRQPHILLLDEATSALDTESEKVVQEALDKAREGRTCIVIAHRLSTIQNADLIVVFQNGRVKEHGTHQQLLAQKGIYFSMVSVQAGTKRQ
Sequence of L-lactate dehydrogenase (Plasmodium falciparum (isolate CDC / Honduras)) (Q27743 whole entry, looked up): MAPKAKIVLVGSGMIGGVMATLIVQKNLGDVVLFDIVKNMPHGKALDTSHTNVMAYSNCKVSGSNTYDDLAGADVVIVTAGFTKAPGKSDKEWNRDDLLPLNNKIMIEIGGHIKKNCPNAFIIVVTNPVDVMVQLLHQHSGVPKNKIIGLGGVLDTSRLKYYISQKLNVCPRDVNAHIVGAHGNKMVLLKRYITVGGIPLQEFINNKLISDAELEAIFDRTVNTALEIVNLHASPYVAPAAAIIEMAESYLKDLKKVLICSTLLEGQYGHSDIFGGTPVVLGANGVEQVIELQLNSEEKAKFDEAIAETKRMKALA

## NC(CO)C(=O)NNCc1ccc(O)c(O)c1O (stereo unspecified)
[1]
  inhibition: 5.62%
[2]
  score: 1.68
[3]
  rescue above control: 7.52
[4]
  cytochrome c release ratio: 0.53
[5]
  inhibition of aggregation: 89.7%
[6]
  glutamate uptake change: 11.3%
[7]
  aggregation suppression score: 1.23
[8]
  period change: 0.075 h (inactive)
[9]
  survival: 2.42 (inactive)

## COc1cc2c(Nc3ccc(Br)cc3F)ncnc2cc1OCC1CCN(C)CC1
[10]
  growth inhibition: 16% (inactive)
[11]
  inhibition: 10% (inactive)
[12]
  inhibition: 5% (inactive)
[13]
  growth inhibition: 97% (active)

## CCN1CCC[C@H]1CNC(=O)c1c(O)c(Cl)cc(Cl)c1OC
[8]
  period change: -0.03 h (inactive)

## CNCC(O)c1ccc(O)c(O)c1 (stereo unspecified)
[8]
  period change: -0.055 h (inactive)

## Oc1ccc(C2CNCCc3c2cc(O)c(O)c3Cl)cc1 (stereo unspecified)
[8]
  period change: 0.145 h (inactive)

## Cc1cc2cc3c(C)cc(=O)oc3c(C)c2o1
[14]
  fluorescence slope change: 18.1% (inactive)
[1]
  inhibition: -5.8%
[2]
  score: 0.49
[4]
  cytochrome c release ratio: 1.2
[5]
  inhibition of aggregation: 74.1%
[6]
  glutamate uptake change: -15.5%
[15]
  inclusion score: 2
[7]
  aggregation suppression score: 0.635
[9]
  survival: 6 (inactive)

## O=C1C(O)=C(O)C(=O)C(O)=C1O
[1]
  inhibition: 0.61%
[2]
  score: 0.92
[3]
  rescue above control: -5.82
[4]
  cytochrome c release ratio: 1.43
[5]
  inhibition of aggregation: 8.97%
[6]
  glutamate uptake change: 5.54%
[7]
  aggregation suppression score: 1.42
[9]
  survival: 4.75 (inactive)

## Cc1cnc(NC(=O)C2=C(O)c3ccccc3S(=O)(=O)N2C)s1
[8]
  period change: -0.06 h (inactive)

## CCN1CCC[C@H]1CNC(=O)c1cc(S(N)(=O)=O)ccc1OC
[8]
  period change: -0.035 h (inactive)

## Cc1cn([C@H]2C=C[C@@H](CO)O2)c(=O)[nH]c1=O
[8]
  period change: -0.14 h (inactive)

## CCN(CC)Cc1cc(Nc2ccnc3cc(Cl)ccc23)ccc1O
[14]
  fluorescence slope change: 54.8% (active)
[10]
  growth inhibition: 99% (active)
[11]
  inhibition: -2% (inactive)
[12]
  inhibition: 3% (inactive)
[13]
  growth inhibition: 102% (active)
[9]
  survival: 6.17 (inactive)

## CCCCCCCCNC(C)C(O)c1ccc(SC(C)C)cc1 (stereo unspecified)
[1]
  inhibition: 71.7%
[2]
  score: -1.11
[3]
  rescue above control: 0
[4]
  cytochrome c release ratio: 0.61
[5]
  inhibition of aggregation: 63%
[6]
  glutamate uptake change: -7.34%
[7]
  aggregation suppression score: 0.0242
[9]
  survival: 0.25 (inactive)

## CCn1cc(C(=O)O)c(=O)c2cc3c(cc21)OCO3
[14]
  fluorescence slope change: 56.5% (active)
[1]
  inhibition: -14.8%
[2]
  score: 1.16
[4]
  cytochrome c release ratio: 0.82
[5]
  inhibition of aggregation: 74.7%
[6]
  glutamate uptake change: 5.71%
[15]
  inclusion score: 2
[7]
  aggregation suppression score: 1.09
[8]
  period change: 0.16 h (inactive)
[9]
  survival: 33.2 (inactive)

## CCCCOc1cc(C(=O)NCCN(CC)CC)c2ccccc2n1
[1]
  inhibition: -0.9%
[2]
  score: 1.3
[3]
  rescue above control: -3.49
[4]
  cytochrome c release ratio: 1.15
[5]
  inhibition of aggregation: 50%
[6]
  glutamate uptake change: -13.8%
[7]
  aggregation suppression score: 1.32
[9]
  survival: 7.17 (inactive)

## COc1ccc(C(=O)c2ccccc2)c(O)c1
[1]
  inhibition: 16.9%
[2]
  score: 0.23
[3]
  rescue above control: 9.82
[4]
  cytochrome c release ratio: 1.17
[5]
  inhibition of aggregation: 35%
[6]
  glutamate uptake change: 5.28%
[7]
  aggregation suppression score: 0.225
[9]
  survival: 3.25 (inactive)

## CCCCc1ccc2nc(NC(=O)OC)[nH]c2c1
[10]
  growth inhibition: 1% (inactive)
[11]
  inhibition: 26% (inactive)
[12]
  inhibition: -3% (inactive)
[13]
  growth inhibition: 98% (active)
[9]
  survival: 1 (inactive)

## C[C@](N)(Cc1ccc(O)cc1)C(=O)O
[8]
  period change: -0.34 h (inactive)

## NC/C=C/C(=O)O
[8]
  period change: -0.005 h (inactive)

## OCc1cc(C(O)CNCCCCCCOCCCCc2ccccc2)ccc1O (stereo unspecified)
[8]
  period change: -0.06 h (inactive)

## NCCS
[8]
  period change: 0.02 h (inactive)

## CCCCC1C(=O)N(c2ccccc2)N(c2ccc(O)cc2)C1=O (stereo unspecified)
[1]
  inhibition: -30.1%
[2]
  score: 0.89
[3]
  rescue above control: -3.48
[4]
  cytochrome c release ratio: 0.98
[5]
  inhibition of aggregation: 61%
[6]
  glutamate uptake change: 5.7%
[7]
  aggregation suppression score: 0.77
[9]
  survival: 4 (inactive)

## CC(C)NNC(=O)c1ccncc1
[14]
  fluorescence slope change: 97.9% (active)
[1]
  inhibition: 12.9%
[2]
  score: 1.22
[4]
  cytochrome c release ratio: 1.02
[5]
  inhibition of aggregation: 71.4%
[6]
  glutamate uptake change: -13.1%
[15]
  inclusion score: 2
[7]
  aggregation suppression score: 1.22
[8]
  period change: 0.33 h (inactive)
[9]
  survival: 24.2 (inactive)

## CN1CCC(=C2c3ccccc3Sc3ccccc32)CC1
[14]
  fluorescence slope change: 107% (active)
[1]
  inhibition: -31.4%
[2]
  score: 1.33
[4]
  cytochrome c release ratio: 1.44
[5]
  inhibition of aggregation: 88.8%
[6]
  glutamate uptake change: 7.96%
[7]
  aggregation suppression score: 1.3
[9]
  survival: 12.3 (inactive)

## CCOc1ccc2nc3cc(N)ccc3c(N)c2c1
[10]
  growth inhibition: 70% (active)
[11]
  inhibition: 8% (inactive)
[12]
  inhibition: 0% (inactive)
[13]
  growth inhibition: 98% (active)

## CC(=O)[C@]1(O)Cc2c(O)c3c(c(O)c2[C@@H](O[C@H]2C[C@H](N)[C@H](O)[C@H](C)O2)C1)C(=O)c1ccccc1C3=O
[8]
  period change: -1.6 h (inactive)

## C[C@H]1O[C@@H](n2cc(F)c(=O)[nH]c2=O)[C@H](O)[C@@H]1O
[8]
  period change: -0.1 h (inactive)

## CCCCCCCC/C=C\CCCCCCCC(=O)NCc1ccc(O)c(OC)c1
[10]
  growth inhibition: 93% (active)
[11]
  inhibition: -7% (inactive)
[12]
  inhibition: -7% (inactive)
[13]
  growth inhibition: 96% (active)
